Screening results (PubChem BioAssay)
HCMV inh – qHTS Assay for inhibitors of the human cytomegalovirus (HCMV) | HFF cells, HCMV-luciferase reporter, 72 h; active compounds read low | activity change, negative = inhibition, % at 57.5 µM | 410,000 compounds, 4.5% hits | AID 1259415, 2018; in the data active = activity change below about -60%; inconclusive = no clear call, values can overlap the other calls; inactive = above about -39%; note: % is set by controls: 0 for no effect and ±100 for the full control effect
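Steps: HFFs plated, 16 h 37C; compounds added; HCMV-luciferase added to MOI 1 PFU/cell; 72 h 37C; OneGlo reagent, 5 min room temperature; luminescence read, normalized to controls.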
Shiga toxin inh – A qHTS for Small Molecule Inhibitors of Shiga Toxin; Vero cells, Shiga toxin protein synthesis inhibition reporter; inhibition, % at 38.7 µM; 290,000 compounds, 9.2% hits; AID 2315, 2010; in the data active = inhibition mostly above about 28%, no sharp cut-off; inactive = mostly below about 43%; note: 0% is about no effect
CHX counter – Cycloheximide Counterscreen for Small Molecule Inhibitors of Shiga Toxin. 300,000 compounds, 12% hits. cell reporter, cycloheximide protein synthesis inhibition counterscreen. AID 2314, 2010. max response, %; in the data active = max response mostly above about 13%, no sharp cut-off; inactive = mostly below about 14%; note: read at 38.3 µM for the half of the compounds with a filed dose; 0% is about no effect
Pf growth 96h – Primary qHTS for delayed death inhibitors of the malarial parasite plastid, 96 hour incubation. P. falciparum luciferase reporter growth, 96 h. Potency, µM (highest dose often 28.7 µM), for inactives: top-dose activity change, negative = inhibition, hits mostly inhibitors. 320,000 compounds, 6.9% hits. AID 504834, 2011; note: potency is the fitted concentration of half-maximal effect; % is set by controls: 0 for no effect and ±100 for the full control effect
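Compounds incubated with erythrocytes infected by luciferase-expressing P. falciparum (2% hematocrit, 0.05% parasitemia final) for 96 hours, 37 C in 5% CO2. Growth inhibition scored as decreased luciferase luminescence.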
Pf growth 48h – Primary qHTS for delayed death inhibitors of the malarial parasite plastid, 48 hour incubation; P. falciparum luciferase growth in erythrocytes, 48 h; Potency, µM (titrated, usually from 28.7 µM), without a hit: at the highest dose activity change, negative = inhibition, actives largely listed as inhibitors; 310,000 compounds, 5.9% hits; AID 504832, 2011; note: potency is the fitted concentration of half-maximal effect; % is set by controls: 0 for no effect and ±100 for the full control effect
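Cell-based growth assay: transgenic P. falciparum expressing firefly luciferase, cultured in red cells within RPMI 1640 containing 0.5% w/v Albumax, 24 mM bicarbonate and gentamycin. A drop in luciferase activity indicates inhibition.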
Numbers without * were called inactive; ? = inconclusive; . = no result shown. The list is not random: actives were taken first. Their share in the collection is about 20%. Unless noted, calls come from the whole dose curve; as a rule, active = well fitted inhibition curve with a large enough effect; inconclusive = small, poorly fitted or top-dose-only effect, or another doubt; inactive = no such curve, though single readings can be large or run the other way.

SMILES | HCMV inh | Shiga toxin inh | CHX counter | Pf growth 96h | Pf growth 48h
COC(=O)Cc1c(C)c2ccc(OCc3nn[nH]n3)c(C)c2oc1=O | 11.2 | 26.8 | 3.4 | . | 8.2%
COC(=O)Cc1c(C)c2ccc(OCC(=O)N3CCCC(C)C3)c(C)c2oc1=O (stereo unspecified) | -5.6 | 5.0 | -1.1 | -21.3% | ?
CN(C)CCNC=C(C(=O)Nc1ccc(Cl)cc1Cl)C(=O)Nc1ccc(Cl)cc1Cl | -3.2 | 7.0 | -4.3 | 1.85µM* | 3.29µM*
COc1ccc(NC(=O)c2cc(-c3ccc(F)cc3OC(C)C)n[nH]2)cn1 | -14.8 | . | . | . | .
CCOC(=O)c1sc2nc(C)nc(N3CCN(c4ncccn4)CC3)c2c1C | 0.0 | -2.7 | 5.5 | -39.9% | 48.9%
CCOC(=O)CNC(=O)N1CCCC(CCC(=O)NCc2ccc(F)c(F)c2)C1 (stereo unspecified) | -24.1 | 15.1 | -1.5 | -8.8% | 6.2%
CCCn1c(/C=C/c2ccccc2)nc2ccccc21 | 79.1 | 106.2* | 26.1* | 165.7% | -26.3%
CC1=C(C(=O)N(C(C)C)C(C)C)CC(CC(=O)NC2CC2)C(=O)N1CCC1=CCCCC1 (stereo unspecified) | -3.7 | . | . | . | .
Cc1ccc(CNC(=O)Cc2nc3nc(C)cc(C)n3n2)cc1 | 24.5 | -10.8 | -2.8 | -94.5% | 52.5%
Fc1ccc(N2CCN(c3nc4ccccc4c4nc(-c5ccccc5)nn34)CC2)cc1 | -24.5 | . | . | . | .
O=C(c1cn(-c2ccccc2)nc1-c1cccc([N+](=O)[O-])c1)N1CCCCC1 | ? | -6.2 | -1.9 | 22.9% | ?
Cc1ccccc1C(=O)Nc1ccccn1 | -3.4 | 56.9* | 32.0* | 6.5% | 23.2%
CCOC(=O)Cc1csc(NC(=O)CCC(=O)O)n1 | 4.5 | -9.6 | 5.4 | -0.9% | -13.9%
CCOc1ccc(S(=O)(=O)N2CCCCC2)cc1NC(=O)C1COc2ccccc2O1 (stereo unspecified) | -37.9 | . | . | ? | 6.57µM*
CN(C)c1ccc(/C=N\NC(=O)c2csnn2)cc1 | 93.9 | 32.5* | 18.1* | 154.0% | 285.8%
CCCC1NC(=O)c2cccnc2-n2c1nc1ccc(C)cc1c2=O (stereo unspecified) | -5.5 | . | . | . | .
N#CCC(=O)Nc1ccc(C(=O)OCC(=O)N=c2sccn2Cc2ccccc2Cl)cc1 | -31.5 | . | . | ? | 11.7µM*
Cc1cc(=O)[nH]c(S/C=C/c2ccccc2)n1 | 101.2 | 57.5* | 28.1* | 2.4% | 55.6%
O=C(CSc1nnc(-c2ccncc2)o1)NCc1ccccc1 | -89.7* | -12.1 | -3.8 | -3.9% | 0.6%
CCOc1ccc(N/C=C/C(=O)c2ccccc2)c([N+](=O)[O-])c1 | 1.0 | 46.2* | 58.7* | ? | -49.2%
CCOC(=O)COc1ccc(CC)cc1C(=O)c1ccn2nc(-c3ccc(F)cc3)cc2n1 | 10.3 | . | . | . | .
CCC(=O)c1ccc(N2CCN(C(=O)COc3ccc(F)cc3)CC2)c(F)c1 | -27.8 | -12.6 | -3.3 | 45.2% | ?
CCOC(=O)Cc1csc(NC(=O)c2cnc3sc(C)cn3c2=O)n1 | 8.1 | 88.3* | 42.7* | 16.9% | 92.7%
CN1CCN(S(=O)(=O)c2ccc(NN)nc2)CC1 | -23.4 | . | . | ? | ?
O=S(=O)(NCC(c1cccs1)S(=O)(=O)c1ccccc1)c1ccc(F)cc1 (stereo unspecified) | -2.2 | . | . | . | .
SMILES | HCMV inh | Shiga toxin inh | CHX counter | Pf growth 96h | Pf growth 48h
COC(=O)c1cc(Nc2cc(C)nc3ncnn23)cc(C(=O)OC)c1 | 30.4 | -12.7 | -3.7 | -26.6% | 16.0%
O=C(Nc1ccccc1C(F)(F)F)c1noc2c1CCCC2 | 58.5 | . | . | . | .
Cc1cc(C(=O)COC(=O)c2ccccc2O)c(C)n1CC1CCCO1 (stereo unspecified) | -72.8* | . | . | 0.0% | -4.1%
COc1ccc(OC)c(C(=O)NC2CC(C)(C)Cc3c2cnn3-c2ccccc2)c1 (stereo unspecified) | -76.9* | -4.5 | 6.6 | 3.9% | ?
COc1cccc(C(=O)Nc2ccc(NC(C)=O)cc2)c1 | 30.5 | 62.3 | 28.4* | 58.0% | .
ClC1CCCCC1n1nnc2ccccc21 (stereo unspecified) | -33.9 | . | . | . | .
COc1ccc(NS(=O)(=O)c2cccc3cccnc23)cc1Cl | -10.1 | 19.4 | 6.9 | 0.928µM* | ?
COc1cccc(/C=N/NC(=O)c2nnn(-c3nonc3N)c2C(C)C)c1 | -34.3 | -6.6 | 14.6 | 62.2% | 23.5%
COc1ccc(C(=O)c2sc3nc(-c4ccccc4)ccc3c2N)cc1 | . | 26.6 | 2.4 | -20.4% | -12.4%
Cc1ccc(CCNC(=O)C2CCN(S(=O)(=O)c3ccc4c(ccn4C)c3)CC2)cc1 | 9.5 | . | . | . | .
O=c1c2ccccc2nc(/C=C\c2ccccc2F)n1-c1ccc(O)cc1 | -29.5 | . | . | . | .
CCCCOCCCNC(=O)C[C@@H]1C[C@@]2(C(=O)OCC)CCC=C2N(Cc2ccco2)C1=O | -8.5 | . | . | . | .
Cc1nn(Cc2ccc(F)cc2)c(Cl)c1/C=N/NC(=O)c1ccccc1 | 3.8 | 38.6 | 17.7* | ? | ?
O=C(CSc1ccccc1)N1CCN(C(=O)c2ccco2)CC1 | -34.7 | -3.9 | 7.8 | -20.1% | -0.8%
COc1ccc(C(=O)N2CCN(C3CCN(Cc4ccccc4)CC3)CC2)cc1OC | -1.3 | -8.6 | -2.8 | -35.9% | .
COC(=O)C1=C(C)N(Cc2ccccc2)C(=NCc2cc(OC)c(OC)c(OC)c2)N[C@H]1c1cccc(F)c1 | . | 1.1 | -3.6 | 10.4µM* | 10.4µM*
CC(C)(C)NC(=S)Nc1ccc(Br)cc1 | ? | 58.2* | 31.5* | 12.2% | 12.3%
COc1ccccc1NC(=S)NNC(=O)c1ccccc1Br | 32.3 | 88.0* | 26.8* | 45.5% | 114.2%
CC1(C)Cc2c(sc3c2c(=O)n(-c2cccc(Cl)c2)c(=O)n3CC(N)=O)CO1 | 13.9 | -14.7 | 0.3 | ? | -15.5%
Cc1ccc(C2=N/C(=C\c3c(C)nn(-c4ccccc4)c3N3CCCC3)C(=O)O2)cc1 | 30.7 | -5.3 | -2.0 | 39.4% | 7.3%
Cn1nc(C(=O)OCC(=O)NCCc2ccccc2)c2ccccc2c1=O | -16.0 | 6.7 | 26.8* | 12.4% | ?
COc1ccc(/C=C(\C#N)C(=O)OCC(=O)NC(C)c2ccccc2)cc1 (stereo unspecified) | -11.7 | 8.3 | -2.3 | 7.8% | 13.7%
COc1cccc(C(=O)NNC2OC(CO)C(O)C2O)c1 (stereo unspecified) | -15.3 | 69.3* | 30.8* | 7.5% | ?
CCc1ccc2c(COC(=O)C3CC(=O)N(CCc4ccccc4)C3)cc(=O)oc2c1 (stereo unspecified) | -18.4 | . | . | -9.4% | -22.6%
COc1ccc(C(=O)NC2CC2)cc1OC1CCN(Cc2ccccc2)CC1 | . | -9.0 | 0.4 | ? | -14.5%
CCOC(=O)C1=CNS(=O)(=O)NC1c1ccccc1 (stereo unspecified) | -16.6 | . | . | . | .
Fc1ccc(Nc2nc(NCc3ccco3)c3ccccc3n2)cc1 | -13.5 | 66.5* | 29.6* | ? | 0.37µM*
Cc1nc(SC2CC(=O)N(c3ccccc3)C2=O)n[nH]1 (stereo unspecified) | -60.2* | 17.0 | 10.2 | ? | 15.7%
